Six compounds from the supplement of paper PMC13380429 can be followed below.

For assay [1], the system named is Vero E6 infected with SARS-CoV-2. Kind of assay: inhibition of SARS-CoV-2 cytopathic effect; higher = more antiviral protection, active = above 15. To be noted: 48 h.
Assay [2] has the same test system. Kind of assay: morphology score (similarity to uninfected cells); higher = more like uninfected cells. The conditions noted are these: 24 h.

Consider `CC(C)C(=O)SCCCCC[C@H](NC(=O)OC(C)(C)C)C(=O)NC12CC3CC(CC(C3)C1)C2`, for which the “inhibition of SARS-CoV-2 cytopathic effect” value in assay [1] (1 nM) is -5.42% (inactive); in assay [1] (8.33 nM), -0.36% (inactive); in assay [1] (100 nM), -0.22% (inactive); in assay [1] (833.33 nM) it was 2.47% (inactive); in assay [1] (10000 nM) it was -6.65% (inactive).
`CN1CCN2c3c(cccc31)[C@@H]1CN(CCCC(=O)c3ccc(F)cc3)CC[C@@H]12` [lumateperone]: the “inhibition of SARS-CoV-2 cytopathic effect” value in assay [1] (1 nM) is -2.67% (inactive); in assay [1] (8.33 nM), 2.96% (inactive); in assay [1] (100 nM) it was 2.88% (inactive); in assay [1] (833.33 nM), 2.75% (inactive); in assay [1] (10000 nM), 2.86% (inactive).
In the same order, the values of `CC1(C)C(=O)N(c2ccc(C#N)c(C(F)(F)F)c2)C(=O)N1CCCCO` are 2.69% (inactive), 0.32% (inactive), 4.71% (inactive), 0.45% (inactive) and 1.21% (inactive).
For `CN(C)CCCOc1nn(Cc2ccccc2)c2ccccc12` [benzydamine], in that order: 1.21% (inactive), 2.44% (inactive), 2.33% (inactive), 0.09% (inactive) and -0.14% (inactive).
For `O=C(Nc1c(Cl)cncc1Cl)c1ccc(OC(F)F)c(OCC2CC2)c1` [roflumilast], in that order: -0.45% (inactive), 1.68% (inactive), 0.72% (inactive), -0.19% (inactive) and 0.85% (inactive).
The compound `C[C@]12CC[C@H]3[C@@H](CCC4=CC(=O)CC[C@@]43C)[C@@H]1CC[C@@H]2O` (10 µM) registered a morphology score in assay [2] of -0.0371.
